# Test results reported in PubChem BioAssay (NCI).
# Compounds without any hit were thinned out: in the full panel of roughly 83,000, 20% have a hit.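 Treatment: one concentration, 48 hours, 96-well format. Scoring: percent growth, with anything below 10 considered active.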 Values without a mark were called inactive. Active and inactive are the calls of the source.
# Assays:
# Assay in all cases: NCI-60 one-dose screen, 48 h (100 = growth as untreated, 0 = no growth, -100 = all killed)
# Settings in all cases: 10 µM unless noted
# DU-145 prostate = test system: DU-145 prostate
# K-562 leukemia = test system: K-562 leukemia
# MALME-3M melanoma = test system: MALME-3M melanoma
# MDA-MB-231 breast = test system: MDA-MB-231 breast
# RXF 393 renal = test system: RXF 393 renal
# SF-268 CNS = test system: SF-268 CNS
# SF-295 CNS = test system: SF-295 CNS
# SF-539 CNS = test system: SF-539 CNS
# UACC-257 melanoma = test system: UACC-257 melanoma
# M14 melanoma = test system: M14 melanoma
# HCT-15 colon = test system: HCT-15 colon
# HT29 colon = test system: HT29 colon
# SNB-75 CNS = test system: SNB-75 CNS
# SNB-19 CNS = test system: SNB-19 CNS
# U251 CNS = test system: U251 CNS
# PC-3 prostate = test system: PC-3 prostate
# SK-MEL-5 melanoma = test system: SK-MEL-5 melanoma
# UACC-62 melanoma = test system: UACC-62 melanoma
# LOX IMVI melanoma = test system: LOX IMVI melanoma
# SK-MEL-28 melanoma = test system: SK-MEL-28 melanoma
Compound,growth (DU-145 prostate),growth (K-562 leukemia),growth (MALME-3M melanoma),growth (MDA-MB-231 breast),growth (RXF 393 renal),growth (SF-268 CNS),growth (SF-295 CNS),growth (SF-539 CNS),growth (UACC-257 melanoma),growth (M14 melanoma),growth (HCT-15 colon),growth (HT29 colon),growth (SNB-75 CNS),growth (SNB-19 CNS),growth (U251 CNS),growth (PC-3 prostate) [%],growth (SK-MEL-5 melanoma),growth (UACC-62 melanoma),growth (LOX IMVI melanoma),growth (SK-MEL-28 melanoma)
CCCSc1nc(N)nc2nc[nH]c12,119%,90.5%,249%,104%,107%,108%,120%,95.6%,105%,96%,104%,112%,108%,102%,107%,99.4,101%,87.6%,99.3%,126%
Cn1cc(-c2nnc(-c3ccccc3)s2)c2cc(Br)cnc21,92.6%,70.7%,69.9%,39.3%,102%,91.7%,95.5%,78.9%,100%,101%,77.6%,95%,29.9%,87.9%,92%,84.9,74.1%,69.5%,83.3%,97.6%
CC1=C/C(=C(\c2cc(C)c(O)c(C(=O)O)c2)c2c(Cl)cccc2Cl)C=C(C(=O)O)C1=O,118%,114%,88.3%,99.9%,120%,104%,100%,100%,106%,97.4%,105%,97.8%,90.3%,91.3%,104%,89,100%,94.9%,95.7%,116%
CCN(CCO)CCC(=O)c1ccc([N+](=O)[O-])cc1,103%,101%,102%,115%,106%,97%,103%,105%,105%,106%,101%,105%,93.2%,117%,98.1%,103,100%,104%,98.5%,117%
COc1cc2c(cc1OCCCN1CCN(CCCOc3cc4c(cc3OC)C(=O)N3C[C@H](F)C[C@H]3C=N4)CC1)N=C[C@@H]1C[C@@H](F)CN1C2=O,-19.9% (active),2.13% (active),-75.7% (active),18.8%,-52.1% (active),9.5% (active),13.8%,-68.4% (active),20.8%,-7.96% (active),56.6%,0.625% (active),-72.3% (active),18.1%,8.39% (active),12.7,-44.7% (active),-59.7% (active),5.06% (active),-50.8% (active)
Clc1ccccc1/C=N\Nc1ccccn1,105%,94.8%,110%,83.3%,107%,96.3%,95.7%,98.5%,105%,124%,77.6%,94.3%,74.8%,90.6%,95.4%,104,89.2%,85.3%,93%,99.2%
C=C(C)[C@@H]1CC[C@]2(C(N)=O)CC[C@]3(C)[C@H](CC[C@@H]4[C@@]5(C)CC[C@H](O)C(C)(C)[C@@H]5CC[C@]43C)[C@@H]12,-33% [100 µM] (active),4.57% [100 µM] (active),-57.1% [100 µM] (active),-28.4% [100 µM] (active),-49.3% [100 µM] (active),4.41% [100 µM] (active),-57.7% [100 µM] (active),-70.5% [100 µM] (active),-6.08% [100 µM] (active),8.8% [100 µM] (active),6.36% [100 µM] (active),-49.5% [100 µM] (active),-39.1% [100 µM] (active),1.3% [100 µM] (active),-69.3% [100 µM] (active),,-39.6% [100 µM] (active),-23.2% [100 µM] (active),-72.8% [100 µM] (active),0.379% [100 µM] (active)
